About 83,000 compounds went through this panel and 20% of them were active in at least one assay; those are over-represented in the sample as a whole.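 Compound tested at a single concentration for 48 hours in 96-well plates; a percent growth value below 10 was scored as active.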 A number with no mark means an inactive call. The source made the active and inactive calls.
How the values were obtained:
Assay in all cases: NCI-60 one-dose screen, 48 h (100 = growth as untreated, 0 = no growth, -100 = all killed)
Conditions in all cases: 10 µM unless noted
NCI-H23 lung = system: NCI-H23 lung
NCI-H226 lung = system: NCI-H226 lung
NCI-H322M lung = system: NCI-H322M lung
HOP-62 NSCLC = system: HOP-62 NSCLC
NCI-H460 lung = system: NCI-H460 lung
HOP-92 NSCLC = system: HOP-92 NSCLC
NCI-H522 lung = system: NCI-H522 lung
A549/ATCC NSCLC = system: A549/ATCC NSCLC
786-0 renal = system: 786-0 renal
COLO 205 colon = system: COLO 205 colon
DU-145 prostate = system: DU-145 prostate
K-562 leukemia = system: K-562 leukemia
MALME-3M melanoma = system: MALME-3M melanoma
MDA-MB-231 breast = system: MDA-MB-231 breast
RXF 393 renal = system: RXF 393 renal
SF-268 CNS = system: SF-268 CNS
SF-295 CNS = system: SF-295 CNS
SF-539 CNS = system: SF-539 CNS
UACC-257 melanoma = system: UACC-257 melanoma
M14 melanoma = system: M14 melanoma

| SMILES | growth (NCI-H23 lung) | growth (NCI-H226 lung) | growth (NCI-H322M lung) | growth (HOP-62 NSCLC) | growth (NCI-H460 lung) | growth (HOP-92 NSCLC) | growth (NCI-H522 lung) | growth (A549/ATCC NSCLC) | growth (786-0 renal) | growth (COLO 205 colon) | growth (DU-145 prostate) | growth (K-562 leukemia) | growth (MALME-3M melanoma) | growth (MDA-MB-231 breast) | growth (RXF 393 renal) | growth (SF-268 CNS) | growth (SF-295 CNS) | growth (SF-539 CNS) | growth (UACC-257 melanoma) | growth (M14 melanoma) |
| --- | --- | --- | --- | --- | --- | --- | --- | --- | --- | --- | --- | --- | --- | --- | --- | --- | --- | --- | --- | --- |
| O=Cc1cc2ccccc2nc1Oc1ccc(C(F)(F)F)cc1 | 85.3% | 76.9% | 94.9% | 80.9% | 98.8% | 52.8% | 85.4% | 98.4% | 101% | 83.6% | 98.4% | 59% | 96% | 75.7% | 91.9% | 83.4% | 82.9% | 97.8% | 107% | 99.8% |
| O=C1Nc2cc(-c3cccc([N+](=O)[O-])c3)ccc2/C1=C/c1ccc[nH]1 | 48.4% | 50.6% | 58.3% | 76.4% | 47.6% | 72.5% | 78.3% | 101% | 107% | 85.9% | 111% | 72.2% | 89% | 39.5% | 82.1% | 97.1% | 99.8% | 93.5% | 107% | 89.8% |
| COC(=O)C(OC(C)=O)C(OC(C)=O)c1ccc(OC)c(OC)c1 (stereo not drawn) | 96.8% | 98.4% | 93.4% | 98.2% | 104% | 110% | 85.9% | 80.1% | 101% | 123% | 102% | 83.2% | 104% | 92.7% | 125% | 99.6% | 101% | 105% | 82.5% | 93.9% |
| CCCCCCNC(=O)Oc1ccc(/C(=C(\C)c2ccccc2)c2ccc(OCCN3CCCCC3)cc2)cc1 | 68.7% | 93.8% | 80.5% | 75.4% | 41% | 64.1% | 71.8% | 64.4% | 16.3% | 5.73% (active) | 82.8% | 4.69% (active) | 34.2% | 78.1% | 47.6% | 68.3% | 35.4% | 23.3% | -0.337% (active) | -22.9% (active) |
| O=C(C1CCC1)N1N=C(c2ccc(-n3ccc(C(F)(F)F)n3)cc2)CC1c1ccc[nH]1 (stereo not drawn) | 101% | 107% | 90.1% | 108% | 101% | 130% | 84.7% | 89.3% | 95.8% | 113% | 103% | 77.4% | 98.6% | 83.1% | 115% | 102% | 95% | 98% | 92.2% | 93.2% |
| COc1ccc(C/C(=C(\C)c2ccc(OCCN3CCCC3)cc2)c2ccc(OCCN3CCCC3)cc2)cc1 | 83.9% | 84.4% | 81.7% | 80.3% | 6.71% (active) | 26.4% | 56.8% | 69.3% | 69.1% | -25.8% (active) | 70% | -64.1% (active) | 47.1% | 17.8% | 55.7% | 69.9% | 34.2% | 29.9% | 63.9% | – |
| NC1[C@H](c2c[nH]c3ccccc23)c2c([nH]c3ccccc23)[C@H]1c1c[nH]c2ccccc12 (stereo partly drawn) | 85.7% | 92.1% | 91.6% | 90.1% | 97.1% | 84.2% | 88.5% | 90.6% | 96.4% | 110% | 95.3% | 90.8% | 88.9% | 75.7% | 104% | 84.4% | 92.9% | 100% | 111% | – |
| O=C(CCN1CCCC1)Nc1ccc2c(NCCCCc3ccccc3)c3ccccc3nc2c1 | -57.9% (active) | 63.1% | -24.8% (active) | -46.6% (active) | -69% (active) | -2.02% (active) | -38.7% (active) | -45.5% (active) | 15% | -47.1% (active) | -61.8% (active) | -31.2% (active) | -88.7% (active) | -74.9% (active) | 7.61% (active) | -73.2% (active) | 43.4% | -70.3% (active) | -60.8% (active) | – |
| COc1cc2oc(-c3cccc(C(=O)Nc4ccc(Cl)cc4)c3)cc(=O)c2c(O)c1OC | 72.6% | 66.4% | 58.4% | 0.268% (active) | 20.5% | 10.5% | 60.4% | 47.5% | 38.7% | 74% | 62.9% | 69.4% | 68.4% | 55.8% | 41.3% | 28.6% | 52% | 55% | 83.2% | 69.8% |
| CCCCCC(=O)Oc1ccc(/C(=C(/C)Cc2ccc(OC)cc2)c2ccc(OCCCN(C)C)cc2)cc1 | 76.7% | 93.3% | 92.1% | 80.4% | 69.6% | 73.4% | 98.1% | 76.1% | 58.4% | 55.6% | 90.4% | 6.07% (active) | 74.9% | 66.1% | 61.6% | 70.1% | 32.4% | 66.8% | 75.9% | – |
| COc1cc(/C(C)=C(\c2ccc(Cl)cc2)c2ccc(OCCN3CCCC3)cc2)ccc1F | 67.4% | 87.8% | 71% | 87.2% | 6.04% (active) | 52.4% | 80% | 57.1% | 71.4% | 16.3% | 69.4% | 3.65% (active) | -2.59% (active) | 56.4% | 69.3% | 76.6% | 75.2% | 73.3% | 3.02% (active) | – |
| CC(C)(C)c1ccc(NS(=O)(=O)c2ccc3nc(NC(=O)c4cnccn4)[nH]c3c2)cc1 | 52% | 44.3% | 41.9% | 53.4% | 6.16% (active) | 36.7% | 20.4% | 38.8% | 30% | 21.7% | 34.3% | 15.7% | 31.9% | 50.5% | 13.5% | 37.7% | 35% | -0.716% (active) | 46.7% | 35.1% |
| NC1=NN=C(N)C1=Cc1cc2ccccc2n2nnnc12 | 99% | 100% | 105% | 96.8% | 105% | 87.4% | 95% | 103% | 93.9% | 99.7% | 100% | 92.9% | 108% | 95.5% | 110% | 98.6% | 99.3% | 102% | 98.3% | – |
| CCOC(=O)[C@@H](C)C[C@H](Cc1ccccc1)NC(=O)c1csc([C@@H](C[C@H](C(C)C)N(C)C(=O)[C@@H](NC(=O)[C@H]2C[C@H](O[Si](C)(C)C(C)(C)C)CCN2C)C(C)C)OC(C)=O)n1 | 17.6% [9.25 µM] | -39.2% [9.25 µM] (active) | 25% [9.25 µM] | 0.247% [9.25 µM] (active) | -23.9% [9.25 µM] (active) | -9.53% [9.25 µM] (active) | -46.7% [9.25 µM] (active) | 7.91% [9.25 µM] (active) | -5.36% [9.25 µM] (active) | -72.6% [9.25 µM] (active) | -21.4% [9.25 µM] (active) | 3.46% [9.25 µM] (active) | 18.1% [9.25 µM] | -34.7% [9.25 µM] (active) | -10.3% [9.25 µM] (active) | 4.82% [9.25 µM] (active) | -15.6% [9.25 µM] (active) | -49.7% [9.25 µM] (active) | 21.3% [9.25 µM] | -42.2% [9.25 µM] (active) |
| c1ccc2cc(Cn3c(-c4cccc5ccccc45)[n+](Cc4ccc5ccccc5c4)c4c5ccccc5c5ccccc5c43)ccc2c1 | -60.8% (active) | -66% (active) | -25% (active) | -85.1% (active) | -71.7% (active) | -52.3% (active) | -64.2% (active) | -71.7% (active) | -70% (active) | -84.9% (active) | -96.5% (active) | -35.2% (active) | -82.6% (active) | -72.9% (active) | -90.6% (active) | -38.2% (active) | -83.9% (active) | -92.5% (active) | -67.2% (active) | – |

Reference: PubChem BioAssay (NCI)
